Where a chain is given by its changes, count along the chain named. Whole data set: some 24,000 sequences, median “enrichment r” near 0.99, cut for the highest 2% near 3.7. The entries come from a sample that favours the highest values as a whole.
T1: UNK ZnF1-3 (human, UniProt Q9C0B0 31-174)
T1 sequence: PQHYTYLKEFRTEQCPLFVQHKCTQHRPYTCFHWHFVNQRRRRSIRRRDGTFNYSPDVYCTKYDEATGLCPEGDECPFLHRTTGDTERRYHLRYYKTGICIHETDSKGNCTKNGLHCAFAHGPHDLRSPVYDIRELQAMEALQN

B1: chr7:75932113:75932114:+_ENSG00000106211_ENST00000248553|hu_mus|FALSE|FALSE (ssRNA)
RNA: GGGAGUUCUACAGUCCGACGAUCCUGCGACCACUCAUCGGGCAACCGGGGCACCCCGAAAGCUUGAUCGAAGAGGCGGCUGUGUGCAGGGUACCAGUCCCGGAAUGGUUCCCAGCUCGGGCUCCGCAGCAGCGAGAAGGGCACCAACAGAGGAUUGAGCAUCA
B2: chr16:45382771:45382772:-_ENSMUSG00000022661_ENSMUST00000163230|mus_mus|mus_mus_mus_hu_True|28_78 (ssRNA)
RNA: GGGAGUUCUACAGUCCGACGAUCCUGGGUCAUGUUAUAAGACAAAUGGACAGGGAGAGCAUGCUUUUCAAAAAAUGUGAGCUAUUGUCUAAGACUAACAAUAUUUACUAAGUGCUAAAAAUAAGUUAAAUGAAUAAGUUAAGACAACAGAGGAUUGAGCAUCA
B3: chr16:45382771:45382772:-_ENSMUSG00000022661_ENSMUST00000163230|mus_mus|mus_mus_mus_hu_True|28_68 (ssRNA)
RNA: B2 RNA with A57G, U66C, C68G, A69U, A73G
B4: chr16:45382771:45382772:-_ENSMUSG00000022661_ENSMUST00000163230|mus_mus|mus_mus_mus_hu_True|18_28 (ssRNA)
RNA: B2 RNA with A57G, U66C, A117U, U121A, A123U, G124A, U125A, U126G
B5: chr16:45382771:45382772:-_ENSMUSG00000022661_ENSMUST00000163230|mus_mus|mus_mus_mus_hu_True|28_88 (ssRNA)
RNA: B2 RNA with C50U, A57G, U66C
B6: chr1:225611761:225611762:-_ENSG00000143815_ENST00000272163|hu_mus|hu_hu_hu_mus_True|78_108 (ssRNA)
RNA: GGGAGUUCUACAGUCCGACGAUCCCAGGCCAUCGACCUCUGACCACUUCACCCUCAGCAAAUUUCCUACUUGGCAUUUUCUAAAAUUAGUCUGGCCGCGCUCCGGCGGGAACUCCAGCCACUCCAGGACAGUCACCAGCAGCCCAACAGAGGAUUGAGCAUCA
B7: 71781198_71781318_2220_CDS_ENSMUSG00000008305_ENSMUST00000030095|mouse|control|control (ssRNA)
RNA: GGGAGUUCUACAGUCCGACGAUCCACGCAGCUCUCGUGGAGGUGCAGCUGGUACUUGUCAGGCUUGUUCACAUGCAGAACUUCCACGUUGCUGCUUUCCAUGCCCACAGCAAGCCACUCCCCAGUUGGGCAAUAUCCCAAAGACAACAGAGGAUUGAGCAUCA
B8: chr3:57561382:57561383:-_ENSG00000168374_ENST00000303436|hu_hu|FALSE|FALSE (ssRNA)
RNA: GGGAGUUCUACAGUCCGACGAUCUAGCAGCACUGCAUCUCUCAAUUCAUCUACCAGAAGCAUUUUCUGCAGCUCAUCUGCUACUUCCUGAAUUCUUUCACGAUCGUUGCUAUCUACCACAAAAAUAAGACCCUGGGUAUUCUGCAACAGAGGAUUGAGCAUCA
B9: chr1:163295886:163295887:+_ENSG00000143228_ENST00000271452|hu_mus|motif|central (ssRNA)
RNA: GGGAGUUCUACAGUCCGACGAUCGGUUUUUGCCAUCUGCUCCUGUUAAUAAUUUAUUGCGAAUAUGAACCACAAGCUCAGCGGCAUUGUAUCUGGGGAAUGACAAAGUUUCCAUUAUGGGAGUCUCCUCCCUGAGUAUUGUUGCAACAGAGGAUUGAGCAUCA
B10: chr6:29525140:29525141:-_ENSMUSG00000012535_ENSMUST00000012679|mus_hu|FALSE|FALSE (ssRNA)
RNA: GGGAGUUCUACAGUCCGACGAUCGUUAGUUUUGUACAAAUGUUCCCCCAGUCGGUACCAAAAGUUAAAUGAAAUUUCUACUACCUCAUAUUGAGGAUGGCCUGCACAGAUAAGCAGCAGCUCCAGAGUUCGAAGGUCCCCAAGCAACAGAGGAUUGAGCAUCA
B11: chr1:36770067:36770068:+_ENSG00000054118_ENST00000354618|hu_hu|FALSE|FALSE (ssRNA)
RNA: GGGAGUUCUACAGUCCGACGAUCUCUUUCAAGAAUCAAAGUUUCCCAAAUUAAAUGUUUCUAAUAUUACUACAUAUGCCUAAAAAAAGAAAAAAAAAAAAAAAAAGGAGGGGGCUUUUAAAAUCAGGACAGGGGAAAAGAGAUCAACAGAGGAUUGAGCAUCA
B12: chr19:16212804:16212805:+_ENSG00000167460_ENST00000300933|hu_hu|motif|central (ssRNA)
RNA: GGGAGUUCUACAGUCCGACGAUCAGGAAAUAUGCAAAAGAACAUCACAUCAAGGAUCAAUUAAUUACCAUCUAUUAAUUACGGUAUGUGGGUAAUUAUGACUAUUUCCCAAGCAUUCUACGUUGACUGCUUGAGAAGAUGUUUCAACAGAGGAUUGAGCAUCA
B13: chr7:155493584:155493585:+_ENSG00000184863_ENST00000401878|hu_mus|FALSE|FALSE (ssRNA)
RNA: GGGAGUUCUACAGUCCGACGAUCAGAAAGUUCCAAAGUUUCUGGAAUGUUCCUUCUCUCUCUAGUUACAUCUGAAAGCCUAAUAAUUGUUCCUUCUUUCCUUUCAGUUUUAAAACGUAAUCGUCCAGAUUCUUCAUCAUCAUCCAACAGAGGAUUGAGCAUCA
B14: chr1:36770067:36770068:+_ENSG00000054118_ENST00000354618|hu_hu|motif|central (ssRNA)
RNA: B11 RNA with U80G, A81G
B15: chr1:201104638:201104639:-_ENSG00000116857_ENST00000367334|hu_hu|FALSE|FALSE (ssRNA)
RNA: GGGAGUUCUACAGUCCGACGAUCAGAGAUCAGAGACCACAUCCCUCUUCCCUAAUCAAAAUAGCCAAGUACAACAUUUCUAAAGUUAGGGAGAAGGAGGAAAAAUGCCACAGGCUUUUAAAGGGAAGACUGGAACCGAGGGAACAACAGAGGAUUGAGCAUCA

Target: T1, UNK ZnF1-3
Test: nsRBNS (natural sequence RNA bind-n-seq); RBNS binding buffer (assumed for nsRBNS): 25 mM Tris pH 7.5, 150 mM KCl, 3 mM MgCl2, 0.01% Triton X-100, 500 ug/ml BSA, 20 U/ml SUPERase-In, 4 C; UNK is unkempt and MSI1 is Musashi-1; names of the RNAs are library labels; protein concentration not given here; high values mean tight binding

Binder | binding signal [enrichment R]
B1 | 1.04
B2 | 12.8
B3 | 6.96
B4 | 9.98
B5 | 5.11
B6 | 1.33
B7 | 0.78
B8 | 0.947
B9 | 1.12
B10 | 0.862
B11 | 4.92
B12 | 0.67
B13 | 0.81
B14 | 3.96
B15 | 2.05

— publication PMC12136788
